Screening data deposited in PubChem by several laboratories.
GDH-TPI inh: counter-screen for M. tuberculosis FBA inhibitors: GDH-TPI coupled enzymes | GDH-TPI coupled enzyme counterscreen, NADH absorbance | inhibition, % at 4.8 µM | 360,000 tested, 1.2% active | AID 588335; in the data active means inhibition above about 30%;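 further: 0% = DMSO wells and 100% = wells lacking the enzyme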
Rv3671c inh: inhibitors of M. tuberculosis serine protease Rv3671c; inhibition, % at 5.96 µM; P9WHR9; 320,000 tested, 0.048% active; in the data active means inhibition above about 38%;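 further: extracellular domain of Rv3671c used as enzyme; 0% = enzyme with DMSO and 100% = no enzyme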
FadD28 binding: blocks FadD28 binding to the bisubstrate probe | fluorescence polarization | inhibition, % at 12.5 µM | 360,000 tested, 0.22% active; in the data active means inhibition above about 8.5%, passing the limit was not always enough; inconclusive means no clear call, values can overlap the other calls
UGM FP inh: inhibitors of M. tuberculosis UDP-galactopyranose mutase. P9WIQ1. purified UGM, fluorescence polarization probe displacement. inhibition, % at 10 µM. 320,000 tested, 0.06% active. AID 504406; in the data active means inhibition above about 10%, passing the limit was not always enough; inconclusive means no clear call, values can overlap the other calls
Target sequence (P9WIQ1 whole entry, looked up): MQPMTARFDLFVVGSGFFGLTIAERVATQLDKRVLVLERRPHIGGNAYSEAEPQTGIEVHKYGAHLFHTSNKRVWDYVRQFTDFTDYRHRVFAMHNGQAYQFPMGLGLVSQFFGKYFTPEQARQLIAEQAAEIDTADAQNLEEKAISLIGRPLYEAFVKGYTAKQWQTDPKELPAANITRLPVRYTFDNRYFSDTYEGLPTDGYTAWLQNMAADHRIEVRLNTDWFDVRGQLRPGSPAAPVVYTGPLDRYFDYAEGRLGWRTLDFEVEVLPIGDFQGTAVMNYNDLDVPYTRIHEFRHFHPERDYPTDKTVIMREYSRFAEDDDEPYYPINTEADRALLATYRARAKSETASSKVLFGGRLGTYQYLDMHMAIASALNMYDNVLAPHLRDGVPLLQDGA
Mtb bLac sens: beta-lactam sensitization of Mtb H37Rv. M. tuberculosis H37Rv growth with meropenem, percent inhibition. inhibition, % at 25 µM. 330,000 tested, 0.27% active. AID 434955; call rule not given here;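 further: growth measured after seven days incubation then overnight dye step; 0% = bacteria only wells and 100% = bacteria with antibiotic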
Mtb FBA inh: Mtb fructose-bisphosphate aldolase inhibition; P9WQA3; purified M. tuberculosis FBA, fluorescence read-out; inhibition, % at 1 µM; 360,000 tested, 2.3% active; AID 588726; in the data active means inhibition above about 27%;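 further: 0% = vehicle and 100% = reference inhibitor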
* hit, by the source's call; ? = inconclusive; / = not tested or not shown; + = active, no number. In the library only some 3.7% were active in any assay of this set; here they are far more common.

SMILES	GDH-TPI inh	Rv3671c inh	FadD28 binding	UGM FP inh	Mtb bLac sens	Mtb FBA inh
COc1ccc(NC(=S)NNc2ccc(S(=O)(=O)Nc3ccccc3C(=O)O)cc2[N+](=O)[O-])cc1	41*	22	22*	1	-8	-4
Cc1ccc(N2C(=O)c3cccc4c([N+](=O)[O-])ccc(c34)C2=O)c2cccnc12	4	-3	0	0	0	2
Cc1ccc(C2=NN(C(=O)CSc3nnnn3C)C(c3ccco3)C2)cc1 (configuration not stated)	-3	-10	-1	-1	-6	1
COc1ccc(/C=C/C(=O)Nc2nc(C)c(C(=O)N(C)C)s2)cc1	42*	-22	-5	1	-3	-3
COC(=O)c1ccc(-c2ccc(/C=N/NC(=O)Cc3nnc(N)s3)o2)cc1	37*	3	-4	1	11	28*
Cn1c(=O)c2c(nc(OC3CCCC3)n2C)n(C)c1=O	7	/	-4	/	/	-2
Cc1ccc(C(=O)N/N=C/c2ccc(N3CCOCC3)cc2)c(C)c1	34*	1	-2	0	-8	1
O=c1cc(CN2CCCC2)c2c(ccc3ccccc32)o1	/	/	-1	/	/	13
CN(C)c1ccc(/C=N/NC(=O)CCCCCNC(=O)c2ccccc2)cc1	58*	1	-2	-1	2	17
O=C(c1cccc(-c2cccc3nccn23)c1)N1CCOCC1	8	/	-1	/	/	9
C=CCOc1cccn2c(N(C)C(=O)c3ccncc3)c(CC)nc12	8	/	1	/	/	1
CC1CCCCc2nc3c(c(=O)n21)CCCC3 (configuration not stated)	/	/	-1	/	/	7
Cn1cc(/C=N/NC(=O)c2cccc([N+](=O)[O-])c2)c2ccccc21	37*	2	0	2	3	-1
Cc1ccc(C(=O)Nc2cccc(NC(=O)c3ccc(C)cc3)n2)cc1	-2	-5	-2	0	-1	2
O=C(O)COc1ccccc1C=NNC(=O)c1ccc(NS(=O)(=O)c2cccs2)cc1	22	-10	/	-1	3	-1
CCCNC(=O)c1cc(C2CCCCN2C(=O)c2ccc3c(c2)CCO3)on1 (configuration not stated)	8	/	-3	/	/	2
CCOP(=O)(c1ccccc1)c1nc(-c2ccccc2C)oc1N1CCCCC1 (configuration not stated)	/	5	/	6	-1	/
Cc1cc2nc3c(=O)n(CCc4ccccc4)c(=O)[nH]c3nc2cc1N	21	-9	-2	17*	-6	-2
COc1ccc2c3c([nH]c2c1)C(C)=NCC3	22	-4	-6	-2	1	19
Cc1ccccc1CSCC1Nc2ccc(C(=O)NCCc3ccccc3)cc2NC1=O (configuration not stated)	16	/	-5	/	/	8
O=C(N/N=C/C=C/c1ccccc1)c1cnccn1	48*	1	1	0	3	-5
CC(Oc1ccc(F)cc1)C(=O)Nc1cc(Cl)ccc1-n1cncn1 (configuration not stated)	1	1	-2	0	-4	2
CCOC(=O)C(C#N)=CN1CCNc2ccccc21	31*	/	-1	/	/	2
COc1ccc(/C=C(\C#N)C(=O)NCc2ccccc2)cc1	40*	-5	-1	-4	4	-2
CC(=O)c1ccc(N2CCN(C(=O)C3CCC3)CC2)cc1	45*	-5	0	-2	11	0
SMILES	GDH-TPI inh	Rv3671c inh	FadD28 binding	UGM FP inh	Mtb bLac sens	Mtb FBA inh
O=C(N/N=C/C(Br)=C/c1ccccc1)C(O)c1ccccc1 (configuration not stated)	43*	-6	-3	-2	1	0
O=C(N/N=C\C=C\c1ccc2c(c1)OCO2)c1cccnc1	54*	5	-1	0	2	1
CC(CC(=O)Nc1ccc2c(c1)c(=O)n(C)n2Cc1cccc(C(F)(F)F)c1)C(F)(F)F (configuration not stated)	5	/	-5	/	/	126*
COc1cc2nc(SCC(=O)NCCc3ccccc3)n(Cc3ccco3)c(=O)c2cc1OC	2	-2	-5	3	-2	0
COc1ccc(OC)c(C=Nc2ccccc2-c2nc3ccccc3[nH]2)c1	17	2	-1	-4	-3	+
O=C(N/N=C/c1ccc(-c2ccc(S(=O)(=O)Nc3ncccn3)cc2)o1)c1cc2ccccc2cc1O	27	27	-3	1	2	5
COc1cccc(/C=C2\SC(=O)N(CCC(=O)N3CCCCC3CCO)C2=O)c1 (configuration not stated)	31*	-8	-1	1	1	-1
CCOc1cc2c(cc1/C=C(/C#N)c1ccc(C(=O)O)cc1)OCO2	2	-1	-3	-2	2	-4
Cc1cc(/C=C2\NC(=O)NC2=O)c(C)n1-c1cccnc1	45*	10	-3	3	1	0
CCOC(=O)c1[nH]cnc1C(=O)Nc1cccc(OC)c1	5	-1	-3	1	-2	3
Cc1ccc(/C=N/NC(=O)C(=O)N/N=C/c2ccc(C)o2)o1	7	-28	1	0	-14	0
C#C[C@]1(O)CC[C@H]2[C@@H]3CCC4=CC(=O)CC[C@@H]4[C@H]3CC[C@@]21C	12	-5	-2	-2	-2	5
COc1ccc(OC)c(/C=C2\Oc3cc(OCC(=O)N4CCC[C@H]4C(=O)O)ccc3C2=O)c1	24	2	0	12*	-4	-10
CS(=O)(=O)N1CCN(C(=O)c2cc(-c3cccs3)nc3ccccc23)CC1	31*	1	-2	2	-4	125*
CCc1cc(=O)oc2cc(C)cc(O)c12	6	2	-2	0	4	5
O=C(COc1ccccc1Br)c1ccc(O)cc1O	44*	-5	-4	2	5	-1
COc1cccc(/C=C2\Oc3cc(OCC(=O)N4CCC[C@H]4C(=O)O)ccc3C2=O)c1	36*	-12	-4	2	6	1
CC(C)(C)OC(=O)N1CCC(C(=O)Nc2ccc(C(=O)NCCc3ccccc3)cc2)CC1	2	/	-1	/	/	-1
COC(=O)C1=C(C)NC(=O)CC1c1cccc(Cl)c1Cl (configuration not stated)	6	-3	-4	2	-2	-1
CN(C)CCNC(=O)c1cc2c(s1)-c1ccccc1OC2	32*	-4	-4	1	3	+
CCCCn1c2nc3ccccc3nc2c2c(=O)n(C(C)CC)cnc21 (configuration not stated)	14	5	0	-3	-6	13
Cc1nn(-c2ccccc2)c(Cl)c1/C=N/Nc1ccc(S(=O)(=O)Nc2ccccc2C(=O)O)cc1[N+](=O)[O-]	47*	9	12*	0	15	-6
